Records with an inconclusive call do not appear. Calls of active or inactive are those of the source. Unless noted, calls follow the shape of the dose curve; as a rule, active = well fitted curve in the direction sought with a large enough effect in the repeat runs; inconclusive = weak or mixed curves; inactive = no such curve, though single readings can be large; an effect the other way counts as inactive or inconclusive.
Key:
[1] = qHTS assay for small molecule agonists of the p53 signaling pathway - cell viability (AID 651633; calls by dose curve; also: potency is read from the fitted curve at half-maximal effect; nearly all actives have a fitted effect of over 30% in size); settings: p53RE-bla HCT-116 viability, ATP luminescence, 16 h; series mostly up to 83.3 µM
Procedure, shortened: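 p53RE-bla cells, seeded at 4,000 per well and rested 5 h at 37 C/5% CO2, received compounds in DMSO for 16 h at 37 C. CellTiter-Glo was then added, and luminescence was read after 30 min at room temperature to gauge cytotoxicity.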

[2] = qHTS assay for small molecules that induce genotoxicity in human embryonic kidney cells expressing luciferase-tagged ATAD5 - cell viability (AID 651634; calls by dose curve; also: potency is read from the fitted curve at half-maximal effect; nearly all actives have a fitted effect of over 25% in size); settings: HEK293T ATAD5-luc cells viability, CellTiter-Fluor, 15.5 h; series mostly up to 83.3 µM
Procedure, shortened: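 Seeding of 2,000 HEK293T ATAD5-luciferase cells per well preceded pin-tool compound transfer. Plates sat 15.5 hr at 37C under 5% CO2, then fluorescence was read after 30 min with CellTiter-Fluor.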

[3] = qHTS assay for small molecule disruptors of the mitochondrial membrane potential - cell viability (AID 720634; calls by dose curve;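 also: human HepG2 liver cancer cells; nearly all actives have a fitted effect of over 20% in size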); settings: HepG2 viability, ATP luminescence (CellTiter-Glo), 1 h; series mostly up to 83.2 µM
Procedure, shortened: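 Measuring cytotoxicity alongside mitochondrial potential, the screen quantified ATP by luminescence in HepG2 cells after 1 hr compound incubation and a 30 min room-temperature CellTiter-Glo step.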

[4] = qHTS assay for small molecule disruptors of the mitochondrial membrane potential (AID 720635); settings: HepG2 mitochondrial membrane potential, Mito-MPS dye ratio; series mostly up to 83.2 µM; also: potency is read from the fitted curve at half-maximal effect
Procedure, shortened: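 HepG2 cells (2,000/well) attached overnight at 37C, then took compound for 1 hr at 37C, 5% CO2. Mito-MPS dye was added for 30 min; fluorescence was read at 490/535 nm (monomers) and 540/590 nm (aggregates).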

[5] = qHTS assay to test for compound auto fluorescence at 590 nm (red) in HepG2 cells (AID 720674); settings: HepG2 autofluorescence, red 540/590 nm, 1 h; series mostly up to 46 µM
Procedure, shortened: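 Rose Bengal sodium served as the red fluorophore standard. HepG2 monolayers (overnight attachment, MEM with 10% FBS) were exposed to test compounds for 1 hr at 37 C and read at Ex 540/Em 590 nm.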

[6] = qHTS assay to test for compound auto fluorescence at 535 nm (green) in HepG2 cells (AID 720675); settings: green autofluorescence 485/535 nm, 1 h; series mostly up to 46 µM
[7] = qHTS assay to test for compound auto fluorescence at 460 nm (blue) in HEK293 cells (AID 720678); settings: blue autofluorescence 405/460 nm; series mostly up to 46 µM
Procedure, shortened: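 After cell attachment (4-5 hr, 37C), compounds were pinned onto HEK293 monolayers in 10% dialyzed FBS medium. The blue channel (405/460 nm) was read following overnight culture. Equivalency was calculated against triamterene.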

[8] = qHTS assay to test for compound auto fluorescence at 590 nm (red) in HEK293 cells (AID 720679); settings: red autofluorescence 540/590 nm; series mostly up to 46 µM
Procedure, shortened: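 Plates of HEK293 cells (10% dialyzed FBS) are treated with 23 nL compound or DMSO vehicle after a 4-5 hr attachment period, incubated overnight at 37C, and read for red fluorescence at 540/590nm.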

[9] = qHTS assay to test for compound auto fluorescence at 535 nm (green) in HEK293 cells (AID 720680); settings: green autofluorescence 485/535 nm; series mostly up to 46 µM
[10] = qHTS assay to test for compound auto fluorescence at 460 nm (blue) in HEK293 cell free culture (AID 720681); settings: cell-free medium, autofluorescence 405/460 nm (blue); series mostly up to 46 µM
Procedure, shortened: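 Test compounds were pinned into cell-free culture medium (DMEM with 10% FBS) and fluorescence was read directly at Ex/Em 405/460 nm. Signals were expressed as fluorescence equivalents of triamterene, with DMSO vehicle as control.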

[11] = qHTS assay to test for compound auto fluorescence at 535 nm (green) in HEK293 cell free culture (AID 720682); settings: cell-free medium, green autofluorescence 485/535 nm; series mostly up to 46 µM
Procedure, shortened: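 Green-channel intensity (Ex/Em 485/535 nm) was recorded from compound-treated wells containing only DMEM with 10% FBS. Fluorescein provided the equivalency standard.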

[12] = qHTS assay to test for compound auto fluorescence at 590 nm (red) in HEK293 cell free culture (AID 720683); settings: cell-free medium autofluorescence, Ex540/Em590 red; series mostly up to 46 µM
Procedure, shortened: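 Tox21 10K library compounds were pinned into cell-free DMEM with 10% FBS and fluorescence was read at excitation 540 nm. Activity is expressed as Rose Bengal sodium equivalency.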

[13] = qHTS assay to test for compound auto fluorescence at 590 nm (red) in HepG2 cell free culture (AID 720684); settings: cell-free medium autofluorescence, red 540/590 nm; series mostly up to 46 µM
Procedure, shortened: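 Measured in medium alone (MEM containing 10% FBS) following pintool addition of compound; emission at 590 nm with 540 nm excitation, referenced to Rose Bengal sodium.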

[14] = qHTS assay to test for compound auto fluorescence at 460 nm (blue) in HepG2 cell free culture (AID 720685); settings: Cell-free culture medium, blue autofluorescence 405/460 nm; series mostly up to 46 µM
Procedure, shortened: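 Compound (23 nL) or DMSO pinned into cell-free MEM with 10% FBS; blue fluorescence read at 405/460 nm excitation/emission, expressed as auto-fluorescence equivalency to triamterene.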

[15] = qHTS assay to test for compound auto fluorescence at 535 nm (green) in HepG2 cell free culture (AID 720686); settings: Cell-free medium, green autofluorescence 485/535 nm; series mostly up to 46 µM
[16] = qHTS assay to test for compound auto fluorescence at 460 nm (blue) in HepG2 cells (AID 720687); settings: autofluorescence 405/460 nm, 1 h; series mostly up to 46 µM
Procedure, shortened: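 Cells (2,000/well in MEM with 10% FBS) attached overnight at 37 C, then were exposed to compound or DMSO for 1 hr at 37 C, 5% CO2. Fluorescence read at Ex/Em 405/460 nm, expressed as triamterene-equivalent signal.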

[17] = qHTS assay to identify small molecule antagonists of the glucocorticoid receptor (GR) signaling pathway - cell viability counter screen (AID 720693); settings: GR-bla HeLa viability, CellTiter-Glo luminescence, 18 h, with 5 nM dexamethasone present; series mostly up to 58.5 µM; also: potency is read from the fitted curve at half-maximal effect; nearly all actives have a fitted effect of over 55% in size
[18] = qHTS assay for identifying genotoxic compounds that show differential cytotoxicity against isogenic chicken DT40 cell lines with known DNA damage response pathways - wild type cell line (AID 743012); settings: DT40 wild type chicken cells viability, CellTiter-Glo, 40 h; series mostly up to 68.4 µM; also: potency is read from the fitted curve at half-maximal effect; nearly all actives have a fitted effect of over 60% in size
Procedure, shortened: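 Using parental DT40 (300 cells/well), compounds delivered in DMSO incubate 40 h at 37 C/5% CO2. CellTiter-Glo reagent then stands 30 min at room temperature, and luminescence gives cell viability.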

[19] = qHTS assay for identifying genotoxic compounds that show differential cytotoxicity against isogenic chicken DT40 cell lines with known DNA damage response pathways - Rev3 mutant cell line (AID 743014); settings: chicken DT40 Rev3-/- viability, CellTiter-Glo, 40 h; series mostly up to 68.4 µM; also: potency is read from the fitted curve at half-maximal effect; nearly all actives have a fitted effect of over 55% in size
[20] = molecular target: Androgen receptor (Homo sapiens) (UniProt P10275); experiment: qHTS assay to identify small molecule antagonists of the androgen receptor (AR) signaling pathway (AID 743035; active = well fitted inhibition curve with a large enough effect in the signal ratio in the repeat runs, not every such curve was filed as active; the % refers to the signal ratio; also: potency is read from the fitted curve at half-maximal effect); settings: HEK293 AR-UAS-bla, R1881-stimulated, beta-lactamase FRET, 16 h; series mostly up to 58.5 µM
Sequence of Androgen receptor (Homo sapiens) (P10275 whole entry, looked up): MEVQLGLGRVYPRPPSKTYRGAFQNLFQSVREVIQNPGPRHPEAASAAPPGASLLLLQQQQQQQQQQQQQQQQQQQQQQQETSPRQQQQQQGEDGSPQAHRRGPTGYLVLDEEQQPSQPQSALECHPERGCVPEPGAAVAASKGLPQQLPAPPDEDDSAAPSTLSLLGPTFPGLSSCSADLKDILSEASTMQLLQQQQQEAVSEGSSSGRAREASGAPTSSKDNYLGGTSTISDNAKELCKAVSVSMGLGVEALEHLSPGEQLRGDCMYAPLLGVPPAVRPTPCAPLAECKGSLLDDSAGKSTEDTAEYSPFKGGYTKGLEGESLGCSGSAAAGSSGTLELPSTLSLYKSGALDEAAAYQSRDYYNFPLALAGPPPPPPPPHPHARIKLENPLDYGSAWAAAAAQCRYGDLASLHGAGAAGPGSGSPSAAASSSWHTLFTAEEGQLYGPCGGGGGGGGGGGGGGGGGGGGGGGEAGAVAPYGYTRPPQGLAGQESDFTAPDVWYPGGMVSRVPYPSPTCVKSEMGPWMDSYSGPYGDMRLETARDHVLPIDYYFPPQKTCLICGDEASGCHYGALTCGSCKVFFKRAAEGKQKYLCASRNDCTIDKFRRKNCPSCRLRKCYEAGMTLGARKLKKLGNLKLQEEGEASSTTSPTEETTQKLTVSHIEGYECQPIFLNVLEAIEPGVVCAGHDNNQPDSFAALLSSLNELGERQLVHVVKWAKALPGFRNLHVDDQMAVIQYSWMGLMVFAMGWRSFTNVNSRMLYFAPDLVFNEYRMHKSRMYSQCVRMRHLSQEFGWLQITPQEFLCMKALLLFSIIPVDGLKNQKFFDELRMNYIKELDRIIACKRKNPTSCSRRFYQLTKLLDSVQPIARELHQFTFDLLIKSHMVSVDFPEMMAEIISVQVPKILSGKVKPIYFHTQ
Procedure, shortened: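 Using qHTS, AR-UAS-bla GripTite HEK293 cells received compound, then R1881, and were cultured 16 h at 37C/5% CO2 before a 2 h room-temperature LiveBLAzer B/G FRET substrate step and fluorescence measurement.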

[21] = molecular target: Androgen receptor (Homo sapiens) (UniProt P10275); experiment: qHTS assay to identify small molecule antagonists of the androgen receptor (AR) signaling pathway using the MDA cell line (AID 743042; also: potency is read from the fitted curve at half-maximal effect; nearly all actives have a fitted effect of over 55% in size); settings: MDA-kb2 AR-luc, MMTV luciferase, R1881 antagonist, 16 h; series mostly up to 70.3 µM
Procedure, shortened: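 MDA-kb2 cells (human breast carcinoma, stably carrying an MMTV-luciferase reporter responsive to AR and GR) were plated at 3,000 cells/well and preincubated 5 hr at 37C, then given compound plus R1881 agonist for 16 h. ONE-Glo luminescence was read.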

[22] = qHTS assay to identify small molecule antagonists of the thyroid receptor (TR) signaling pathway - cell viability counter screen (AID 743064); settings: GH3.TRE-Luc viability, CellTiter-Fluor, 24 h; series mostly up to 70.3 µM; also: nearly all actives have a fitted effect of over 50% in size
Procedure, shortened: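 In rat pituitary GH3.TRE-Luc reporter cells co-exposed to compound and 1 nM T3 for 23.5 h, cytotoxicity was assessed with CellTiter-Fluor in the same wells, read by fluorescence.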

[23] = qHTS assay to identify small molecule antagonists of the thyroid receptor (TR) signaling pathway (AID 743065); settings: GH3.TRE-Luc, T3-stimulated luciferase inhibition, 23.5 h; series mostly up to 70.3 µM; also: nearly all actives have a fitted effect of over 55% in size
Procedure, shortened: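 GH3.TRE-Luc rat pituitary cells carrying two TR response elements driving luciferase were plated for 4 h, given compound plus 1 nM T3 (final), and incubated 23.5 h at 37 C. ONE-Glo luminescence measured reporter inhibition; CellTiter-Fluor fluorescence tracked cytotoxicity.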

[24] = tested on: thyroid hormone receptor (rat, GH3 cells); experiment: qHTS assay to identify small molecule agonists of the thyroid receptor (TR) signaling pathway (AID 743066; calls by dose curve); settings: GH3.TRE-Luc cells, TR agonist luciferase, 24 h; series mostly up to 83.9 µM
[25] = molecular target: Estrogen receptor (Homo sapiens) (UniProt P03372); experiment: qHTS assay to identify small molecule agonists of the estrogen receptor alpha (ER-alpha) signaling pathway (AID 743075; calls by dose curve;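 also: HEK293 GripTite cells with ER-alpha and UAS-driven beta-lactamase reporter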); settings: HEK293 ER-alpha-UAS-bla, beta-lactamase FRET ratio, 18 h; series mostly up to 70.1 µM
Sequence of Estrogen receptor (Homo sapiens) (P03372 whole entry, looked up): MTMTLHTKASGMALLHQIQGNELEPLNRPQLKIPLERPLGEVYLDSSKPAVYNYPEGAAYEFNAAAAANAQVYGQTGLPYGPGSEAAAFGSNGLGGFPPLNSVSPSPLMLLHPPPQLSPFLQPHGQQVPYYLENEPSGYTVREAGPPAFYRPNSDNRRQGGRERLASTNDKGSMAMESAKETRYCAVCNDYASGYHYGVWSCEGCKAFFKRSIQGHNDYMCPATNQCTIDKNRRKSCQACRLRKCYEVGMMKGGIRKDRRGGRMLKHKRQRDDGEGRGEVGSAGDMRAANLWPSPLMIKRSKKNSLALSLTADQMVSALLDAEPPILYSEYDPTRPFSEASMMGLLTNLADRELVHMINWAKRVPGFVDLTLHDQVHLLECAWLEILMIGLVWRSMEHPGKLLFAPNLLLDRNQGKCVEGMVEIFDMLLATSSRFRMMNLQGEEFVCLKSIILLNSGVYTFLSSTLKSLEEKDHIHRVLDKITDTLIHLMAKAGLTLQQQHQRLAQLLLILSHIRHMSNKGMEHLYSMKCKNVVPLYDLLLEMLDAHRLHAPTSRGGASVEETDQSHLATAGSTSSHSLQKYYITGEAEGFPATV

[26] = qHTS assay to identify small molecule antagonists of the estrogen receptor alpha (ER-alpha) signaling pathway using the BG1 cell line - cell viability counter screen (AID 743081); settings: BG1Luc4E2 viability, CellTiter-Fluor, 22 h; series mostly up to 70.3 µM;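 also: compound given together with 17beta-estradiol as the ER stimulus; nearly all actives have a fitted effect of over 45% in size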
Aromatase (Homo sapiens) = Aromatase (Homo sapiens) (UniProt P11511); experiment: qHTS assay to identify aromatase inhibitors (AID 743083); settings: MCF-7 aro ERE, testosterone-driven ERE luciferase, 24 h; series mostly up to 70.3 µM; also: nearly all actives have a fitted effect of over 55% in size
Sequence of Aromatase (Homo sapiens) (P11511 whole entry, looked up): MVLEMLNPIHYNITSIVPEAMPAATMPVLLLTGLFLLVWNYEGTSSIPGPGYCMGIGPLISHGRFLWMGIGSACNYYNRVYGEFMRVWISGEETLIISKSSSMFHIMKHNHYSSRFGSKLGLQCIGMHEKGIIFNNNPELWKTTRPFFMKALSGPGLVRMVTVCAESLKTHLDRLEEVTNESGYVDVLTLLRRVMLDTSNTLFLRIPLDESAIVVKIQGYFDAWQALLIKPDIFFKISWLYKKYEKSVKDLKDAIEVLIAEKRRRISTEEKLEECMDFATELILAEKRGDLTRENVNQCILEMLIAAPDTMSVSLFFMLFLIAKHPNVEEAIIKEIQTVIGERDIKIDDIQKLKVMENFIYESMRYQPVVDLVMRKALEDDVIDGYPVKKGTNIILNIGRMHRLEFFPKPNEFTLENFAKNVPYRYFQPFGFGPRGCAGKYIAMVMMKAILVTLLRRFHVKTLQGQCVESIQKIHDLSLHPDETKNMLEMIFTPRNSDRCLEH

[27] = qHTS assay to identify aromatase inhibitors - cell viability counter screen (AID 743084); settings: MCF-7 aro ERE viability, CellTiter-Fluor, 24 h; series mostly up to 70.3 µM
[28] = molecular target: Aryl hydrocarbon receptor (Homo sapiens) (UniProt P35869); experiment: qHTS assay to identify small molecule that activate the aryl hydrocarbon receptor (AhR) signaling pathway (AID 743085); settings: HepG2 AhR-luc (HG2L7.5c1), luciferase, 24 h; series mostly up to 70.3 µM;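 also: HG2L7.5c1 human HepG2 liver cells with stably integrated DRE-driven firefly reporter; nearly all actives have a fitted effect of over 15% in size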
Sequence of Aryl hydrocarbon receptor (Homo sapiens) (P35869 whole entry, looked up): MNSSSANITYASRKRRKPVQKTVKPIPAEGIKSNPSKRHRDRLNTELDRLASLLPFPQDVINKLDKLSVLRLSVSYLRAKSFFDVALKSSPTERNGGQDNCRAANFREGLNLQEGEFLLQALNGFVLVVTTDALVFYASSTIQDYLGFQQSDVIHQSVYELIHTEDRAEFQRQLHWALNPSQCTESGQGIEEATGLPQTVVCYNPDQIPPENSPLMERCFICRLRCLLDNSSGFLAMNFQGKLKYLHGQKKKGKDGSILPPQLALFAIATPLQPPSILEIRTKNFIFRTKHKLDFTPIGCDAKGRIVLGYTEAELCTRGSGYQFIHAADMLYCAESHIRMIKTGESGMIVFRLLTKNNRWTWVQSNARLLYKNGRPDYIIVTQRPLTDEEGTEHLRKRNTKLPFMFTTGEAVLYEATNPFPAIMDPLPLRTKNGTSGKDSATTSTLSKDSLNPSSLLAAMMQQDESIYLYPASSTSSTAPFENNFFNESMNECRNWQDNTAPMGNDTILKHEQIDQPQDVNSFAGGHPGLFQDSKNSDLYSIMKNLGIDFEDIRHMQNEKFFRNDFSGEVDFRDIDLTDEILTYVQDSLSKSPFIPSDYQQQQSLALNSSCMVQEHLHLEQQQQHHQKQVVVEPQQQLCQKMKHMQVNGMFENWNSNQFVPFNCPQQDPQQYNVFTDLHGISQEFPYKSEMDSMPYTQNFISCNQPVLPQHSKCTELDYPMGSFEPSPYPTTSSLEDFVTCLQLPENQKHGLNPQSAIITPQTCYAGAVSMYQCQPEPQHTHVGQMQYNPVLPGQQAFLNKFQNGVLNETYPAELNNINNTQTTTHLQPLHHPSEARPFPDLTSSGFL
Procedure, shortened: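 AhR agonist activity is inferred from enhanced light output of a DRE-controlled firefly luciferase reporter in HepG2 cells, measured with ONE-Glo following 24 h treatment at 37C.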

Measured: Potency

CO[C@H]1[C@@H](O)C[C@H](O[C@H]2[C@@H](O)C[C@H](O[C@H]3[C@@H](O)C[C@H](O[C@H]4CC[C@@]5(C)[C@H](CC[C@@H]6[C@@H]5C[C@@H](O)[C@]5(C)[C@@H](C7=CC(=O)OC7)CC[C@]65O)C4)O[C@@H]3C)O[C@@H]2C)O[C@@H]1C
inactive: [3] | [5] | [6] | [7] | [8] | [9] | [10] | [11] | [12] | [13] | [14] | [15] | [16] | [22] | [23] | [24] | [25] | [26] | Aromatase (Homo sapiens) | [27] | [28]
active: [1] 0.0841 µM | [2] 0.0944 µM | [4] 0.699 µM | [17] 0.756 µM | [18] 0.531 µM | [19] 0.668 µM | [20] 0.338 µM | [21] 1.68 µM
